PubChem BioAssay AID434994 (NMMLSC, 2010)
Some of the results follow. Active and inactive are the calls of the source.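 Rule for the calls: active = superoxide signal below 65% of the plate average of sample wells; inactive = the rest.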

Test: superoxide lowering in aged yeast cells, confirmation, cherry picked compounds (AID 434994);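 note: cells aged with compound for 7 days at 30 degrees C before staining; 100% equals mean DHE fluorescence of all compound wells on the plate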
Conditions: S. cerevisiae aging, superoxide DHE fluorescence; at 10 µM; stronger effect = lower value

Superoxide response (% of plate), inactive:
Cc1ccc(C23CC4CC(CC(C(=O)NCC(=O)O)(C4)C2)C3)cc1 106%, Cc1cc(C(F)F)n2nc(C(=O)Nc3ccc(S(=O)(=O)NC45CC6CC(CC(C6)C4)C5)cc3)nc2n1 111%, CCn1c2ccccc2c2cc(NC(=O)CNC)ccc21 107%, Cc1ccc(-c2nnc(Nc3ccc(C(=O)N(C)C)cc3)c3ccccc23)cc1S(N)(=O)=O 107%, Cc1cc(=O)n2[nH]c(-c3cccc(Cl)c3)cc2n1 98.1%, Cc1ccccc1NC(=O)NCC1CCN(Cc2cccc(Cl)c2)CC1 94.6%, CCn1c2ccccc2c2cc(CC(N)=O)ccc21 111%, Cc1ccc(-c2nc(CSCC(=O)NC3CCN(Cc4ccccc4)CC3)c(C)o2)cc1 101%, COC(=O)CNC(=O)c1ccc(OC2CCN(C(=O)C3CC3)CC2)cc1 103%, COc1ccc(C)cc1S(=O)(=O)Nc1cccc(Cl)c1Cl 96.3%, Cc1ccc(-c2nc(CS(=O)CC(=O)N3CCN(c4ncccn4)CC3)c(C)o2)cc1 (stereo unspecified) 92.5%, CCCC(C)C(=O)OCC(=O)Nc1c(Br)cc(C)cc1Br (stereo unspecified) 101%, Cn1c(Nc2ccccc2)cc(=O)n(C)c1=O 100%, CN1CCN(c2cc3c(cc2F)c(=O)c(C(=O)O)cn3CCF)CC1 116%, O=[N+]([O-])c1ccc2c(c1)Nc1nc3ccccc3nc1N2 82.5%, CNC(=O)c1cccc2nc3ccccc3nc12 79.8%
